The list is not random: actives were taken first. Their share in the collection is about 18%.
TDP1 cell noCPT – qHTS for Inhibitors of human tyrosyl-DNA phosphodiesterase 1 (TDP1): qHTS in cells in absence of CPT. AID 686978, 2013. Potency, µM (series often up to 46.2 µM), for inactives: at the highest dose activity change, negative = growth inhibition, most hits filed as inhibitors. 420,000 tested, 15% active. DT40 Tdp1-/- hTDP1 cells, no CPT, ATP luminescence, 48 h; further: potency means the concentration at half of the fitted maximal effect; on the % scale 0 is the no-effect control and ±100 the full control effect; nearly all actives have a fitted effect of over 55% in size
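Readout: luminescence from CellTiter-Glo after 30 min in the dark at RT. Cells: DT40 Tdp1-/- with stable hTDP1, 400/well. Exposure: compounds alone, ≥48 hr, 37 °C.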
TDP1 cell CPT – DT40-hTDP1 cell growth loss with CPT; chicken DT40 Tdp1-/-;hTDP1 cells + 20 nM CPT, ATP luminescence, 48 h; Potency, µM (series often up to 46.2 µM), for inactives: at the top dose activity change, negative = growth inhibition, most hits filed as inhibitors; AID 686979; 420,000 tested, 12% active; further: potency means the concentration at half of the fitted maximal effect; on the % scale 0 is the no-effect control and ±100 the full control effect; nearly all actives have a fitted effect of over 55% in size
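Chicken DT40 Tdp1-/- cells complemented with human TDP1, 400 cells/well, exposed to compounds plus 20 nM camptothecin for at least 48 h at 37 C; viability read as ATP content by CellTiter-Glo luminescence.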
IL-1B inflam inh – inflammasome signaling inhibition, IL-1 beta readout; THP-1 LPS/ATP IL-1B secretion, AlphaLISA, 16 h; stronger effect = lower value; activity change, % at 57.5 µM; 360,000 tested, 4.7% active; in the data active means activity change below about -50%; inconclusive means mostly about -30% to -49%; further: on the % scale 0 is the no-effect control and ±100 the full control effect
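THP-1 cells pretreated 1 hr with compounds (up to 57.5 uM final), then stimulated with LPS (250 ng/mL final) plus ATP (1.25 mM final); secreted IL-1B measured by AlphaLISA after 16 hr, decreased signal indicating inhibition.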
TDP1 inh – inhibitors of human tyrosyl-DNA phosphodiesterase TDP1 | Potency, µM (doses to about 130 µM), inactives show at the top dose activity change, negative = inhibition, actives largely listed as inhibitors | 350,000 tested, 0.28% active | AID 485290 | recombinant TDP1, AlphaScreen DNA substrate cleavage | Q9NUW8; further: potency means the concentration at half of the fitted maximal effect; on the % scale 0 is the no-effect control and ±100 the full control effect; nearly all actives have a fitted effect of over 40% in size
Target sequence (Q9NUW8 whole entry, looked up): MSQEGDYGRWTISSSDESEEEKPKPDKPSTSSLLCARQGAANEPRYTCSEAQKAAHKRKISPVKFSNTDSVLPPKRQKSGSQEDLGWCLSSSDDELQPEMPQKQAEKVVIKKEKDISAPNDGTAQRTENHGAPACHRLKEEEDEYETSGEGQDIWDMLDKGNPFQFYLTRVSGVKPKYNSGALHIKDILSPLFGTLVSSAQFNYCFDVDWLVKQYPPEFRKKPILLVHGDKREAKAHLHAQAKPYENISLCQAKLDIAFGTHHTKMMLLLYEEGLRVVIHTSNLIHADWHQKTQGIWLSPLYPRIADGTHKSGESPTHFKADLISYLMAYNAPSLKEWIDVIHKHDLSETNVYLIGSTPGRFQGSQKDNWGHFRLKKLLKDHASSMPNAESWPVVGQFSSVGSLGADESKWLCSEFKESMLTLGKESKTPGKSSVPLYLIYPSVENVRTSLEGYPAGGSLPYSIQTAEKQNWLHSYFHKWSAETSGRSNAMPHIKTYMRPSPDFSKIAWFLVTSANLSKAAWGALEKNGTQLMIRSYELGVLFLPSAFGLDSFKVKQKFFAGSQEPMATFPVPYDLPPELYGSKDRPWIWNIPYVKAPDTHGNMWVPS
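Tdp1 1 nM final; 15 min RT w/ cpd; substrate 15 nM, 5 min; beads 10 ug/ml, 10 min; AlphaScreen read. Neg ctrl: no enzyme.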
HepG2 viability – HepG2 cytotoxicity, counter-screen for TGF-b inhibitors; AID 588856; 410,000 tested, 0.76% active; Potency, µM (titrated, usually from 46.1 µM), for inactives: at the highest dose activity change, negative = cytotoxicity, hits mostly cytotoxic; HepG2 CAGA-GFP viability, ATP luminescence, 18 h; further: potency means the concentration at half of the fitted maximal effect
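HepG2 CAGA-GFP cells (1000/well, DMEM with 1% FBS) received compound, then TGF-beta at 500 pg/mL final, and were incubated 18 hours at 37 degrees C. Viability was read by CellTiter-Glo luminescence. Media-only wells were set as complete cell-killing and DMSO as no toxicity.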
TGFb inhibitor – TGF-b pathway inhibition; Potency, µM (titrated, usually from 46.1 µM), inactives show top-dose activity, negative = inhibition, usual class: inhibitors; 410,000 tested, 1.2% active; HepG2 CAGA-GFP TGF-b/SMAD3 reporter, GFP fluorescence, 18 h; TGF-beta stimulated, 500 pg/mL final; further: potency means the concentration at half of the fitted maximal effect; on the % scale 0 is the no-effect control and ±100 the full control effect; nearly all actives have a fitted effect of over 65% in size
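HEPG2 CAGA-GFP reporter cells (1000/well, DMEM with 1% FBS) received compounds, then recombinant TGF-beta at 500 pg/mL final for 18 hours at 37 degrees C. Per-cell GFP summed per well was normalised to unstimulated and stimulated DMSO controls before curve fitting.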
Active calls of the source: *; ? = inconclusive; · = not tested or not shown; [ ] = dose if it differs, or a comment. Unless noted, the call rests on the fitted dose curve; in most records, active means well fitted curve in the direction sought with a large enough effect; inconclusive means small, poorly fitted or top-dose-only effect, or another doubt; inactive means no such curve, though single readings can be large; an effect the other way counts as inactive or inconclusive.

SMILES | TDP1 cell noCPT | TDP1 cell CPT | IL-1B inflam inh | TDP1 inh | HepG2 viability | TGFb inhibitor
CCOC(=O)c1c(-c2ccc(C)o2)csc1NC(=O)COC(=O)c1cccs1 | 18µM* | ? | -5 | 2%[56.1 µM] | -6% | 14%
C=CC[C@H](CC(=O)N(CCO)Cc1ccccc1)C(=O)NCCOC(=O)[C@H](CC=C)CC(=O)OC(C)(C)C | 21µM* | 16µM* | -21 | 1% | -5% | -16%
C[C@H](N)C(=O)O | -4% | 1% | · | ? | · | ·
Cc1ccc2c(n1)sc1c(=O)n(-c3cccc(C(F)(F)F)c3)nnc12 | ? | -17% | · | 6% | 10% | -3%
CC(C)Oc1ccc(OCCSc2nc3ccccc3n2CC(=O)O)cc1 | -13% | -5% | 2 | · | -11% | -9%
CC(C)(C)OC(=O)NCCc1nnc(SCc2ccc(Cl)cc2)o1 | -26% | 0% | 25 | 4% | -3% | 0%
CC1CN(S(=O)(=O)c2ccc(C(=O)N(CCCN(C)C)c3nc4c(Cl)cccc4s3)cc2)CC(C)O1 (centres undefined) | 2% | -29% | -54* | 6% | -18% | 0%
O=C(OCC#CCSc1nnc(-c2cccc3ccccc23)o1)c1sc(Cl)c(Cl)c1Cl | · | · | · | -2% | · | ·
COC(=O)c1cccc(NS(=O)(=O)c2cccs2)c1C | -15% | -14% | -6 | 4% | 23% | -1%
COc1cc2c(cc1NC(=O)CN(C)Cc1ccc(OC)c(OC)c1)oc1ccccc12 | 16µM* | 16µM* | -25 | 5% | -10% | -8%
N=C1C(c2ccccc2)=C(O)CN1c1cccc(O)c1 | -6% | -4% | 10 | 3% | 4% | -2%
N#Cc1cccc(NC(=O)c2cc(C3CCCCN3C(=O)CCCc3ccccc3)on2)c1 (centres undefined) | ? | 23µM* | ? | · | -17% | 1%
Cc1ccc(Cl)cc1NC(=O)COC(=O)CC1CC2CCC1C2 (centres undefined) | 0% | -21% | 10 | -4% | 2% | 6%
CN(Cc1ccc2c(c1)OCCO2)C(=O)CN1C(=O)NC2(CCCCC2)C1=O | 0% | -12% | 0 | 1% | -23% | -7%
COc1ccc(-c2csc(N(Cc3ccccc3)C(=O)COc3ccc(Cl)cc3)n2)cc1 | 18µM* | 21µM* | 11 | 2% | -1% | 8%
CNc1nc(C#N)nc(Nc2ccccc2)n1 | · | · | · | 10% | · | ·
N#C/C(=C\c1ccc([N+](=O)[O-])o1)c1nc2ccccc2[nH]1 | 0.82µM* | 0.58µM* | -101* | -2% | -35% | ?
O=C(NCC1CCN(Cc2ccc(F)cc2)CC1)c1cc2ccc3cccnc3c2[nH]1 | 21µM* | 16µM* | · | -2% | 18µM* | 16µM*
CN(C)CCCNC(=O)C[C@H]1C[C@H](C(=O)N2CCCCC2)[C@@]2(C)c3[nH]c4cc(-c5ccco5)ccc4c3CCN2C1=O | ? | ? | 0 | 1%[56.1 µM] | -86% | ?
CCOC(=O)C1CCCN(c2ncnc3c2cnn3-c2cccc(C)c2)C1 (centres undefined) | -10% | -12% | 6 | -6% | -3% | -14%
CC(C)(C)OC(=O)N(CCc1ccccc1)Cc1ccccc1OCc1ccc(NC(=O)C2CCCC2)cc1 | ? | ? | -27 | · | -10% | -1%
CCOc1ccccc1NC(=O)Cn1c(=O)n(Cc2ccco2)c(=O)c2cccnc21 | ? | ? | · | 2% | 4% | 6%
O=C1NC(=NCc2ccccc2)S/C1=C/c1ccc(O)cc1 | 12µM* | ? | -76* | 3% | -18% | -1%
O=C(Nc1ccc(Cl)cn1)c1ccc(Oc2ccccc2)cc1 | ? | 3% | -67* | · | -8% | -6%
O=C(O)c1ccc(NC(=O)c2ccc(Br)c(S(=O)(=O)N3CCCC3)c2)cc1 | 2% | -5% | · | 4%[12.3 µM] | -2% | 0%
SMILES | TDP1 cell noCPT | TDP1 cell CPT | IL-1B inflam inh | TDP1 inh | HepG2 viability | TGFb inhibitor
O=C1NC(Cc2ccccc2)c2nc3ccc(Cl)cc3c(=O)n2-c2cc3ccccc3cc21 (centres undefined) | 7.3µM* | ? | 16 | · | 1% | 0%
Cc1ccc(C(C)C)c(OCC(=O)NNC(=O)C(C(C)C)N2C(=O)c3ccccc3C2=O)c1 (centres undefined) | ? | -1% | 9 | 5% | 13% | 8%
CCOC(=O)[C@H]1[C@H]2COc3ccc(Cl)cc3[C@H]2N2C(=O)CNC(=O)[C@@]12C | 3% | -12% | 0 | 2% | 22% | 18%
O=C(COC(=O)c1ccc2c(c1)OCO2)NC1CCCCC1 | 0% | -10% | 8 | -1% | -2% | -21%
O=C(C[C@H]1C/C=C\C[C@H](NC(=O)OCC2c3ccccc3-c3ccccc32)C(=O)OC[C@@H]2CCCN2C1=O)N[C@H](CO)Cc1ccccc1 | 9.2µM* | 10µM* | 22 | -4% | -1% | -1%
COc1ccccc1CN(Cc1cccnc1)S(=O)(=O)c1ccc(-n2cnnn2)c(OC)c1 | 21µM* | -2% | -12 | · | -11% | -1%
O=C(CCN1C(=O)c2ccccc2S1(=O)=O)Nc1ccc(Cl)cc1 | 11% | -8% | 13 | 2% | 5% | 0%
COc1ccc(C2Nc3ccccc3C(=O)N2Cc2ccccc2C)cc1COc1ccc(NC(C)=O)cc1 (centres undefined) | · | · | · | -2% | · | ·
CC(C)(C)OC(=O)N(CCc1ccccc1)Cc1ccc(OCc2cccc(NC(=O)C3CC3)c2)cc1 | 4.6µM* | 5.8µM* | ? | · | -45% | 2%
O=C(N/N=C/c1cc(Br)cc(Br)c1O)c1ccncc1 | 0.65µM* | 2.6µM* | 164 | 8% | -30% | ?
CC(C)(C)C(=O)/C(C#N)=C/c1cccs1 | -12% | 1% | -18 | 6% | -2% | -2%
Cn1cc(S(=O)(=O)N2CCCCCC2)cc1C(=O)NCc1ccccc1Cl | ? | ? | · | 4% | 1% | 5µM*
COc1ccc(CC(=O)Nc2ccc(-c3cn4cccc(C)c4n3)cc2)cc1OC | 23µM* | ? | -13 | 5% | 2% | -11%
Cc1c(Cl)cccc1NC(=O)NN1CCN(C)CC1 | 2% | ? | 0 | 2%[56.1 µM] | 0% | -11%
CC(C(=O)NCc1ccccc1)n1c(CSCCOc2ccccc2)nc2ccccc21 (centres undefined) | ? | ? | 6 | · | · | ·

Source: PubChem
